Source: PubChem
A selection: hits, their analogues and other compounds. The true share with any hit is near 4.7%.
TIM10 inh: TIM10 yeast growth inhibition; S. cerevisiae TIM10 strain growth, BacTiter-Glo luminescence, 24 h; inhibition, % at 10 µM; 1.4% of 330,000 active; AID 463195;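 active = inhibition of 40% or more at the single tested concentration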;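 note: wild-type TIM10 isogenic control strain grown at permissive 25 °C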
tim10-1 inh: tim10-1 yeast growth inhibition. S. cerevisiae tim10-1 ts strain growth, BacTiter-Glo, 24 h. inhibition, % at 20 µM. 2.2% of 330,000 active;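 active = inhibition of at least 40%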;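 note: mutant grown at 25 °C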
PfHsp90 yeast 2: inhibits growth of yeast expressing Plasmodium falciparum Hsp90; S. cerevisiae expressing PfHsp90, BacTiter-Glo ATP, 48 h; yeast lacking PDR1 and PDR3 efflux regulators; inhibition, % at 9.4 µM; 0.32% of 310,000 active;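 active = every replicate shows inhibition above about 80%, whatever the replicate mean, limit read from the data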
tim23-1 inh: inhibits growth of tim23-1 mutant yeast; S. cerevisiae tim23-1 growth, BacTiter-Glo luminescence, 24 h; inhibition, % at 20 µM; 1.3% of 330,000 active; AID 463212;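 active = growth inhibition of the mutant yeast at or above 50%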;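 note: temperature-sensitive mutant grown at 25 °C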
ATG4B inhibitor: inhibitors of human ATG4B cysteine protease | AID 504462 | inhibition, % at 8.33 µM | 0.51% of 340,000 active | ATG4B cleavage of LC3-PLA2, NBD-HPC fluorescence, 1 h; in the data active = inhibition above about 40%
Target sequence (Q9Y4P1 whole entry, looked up): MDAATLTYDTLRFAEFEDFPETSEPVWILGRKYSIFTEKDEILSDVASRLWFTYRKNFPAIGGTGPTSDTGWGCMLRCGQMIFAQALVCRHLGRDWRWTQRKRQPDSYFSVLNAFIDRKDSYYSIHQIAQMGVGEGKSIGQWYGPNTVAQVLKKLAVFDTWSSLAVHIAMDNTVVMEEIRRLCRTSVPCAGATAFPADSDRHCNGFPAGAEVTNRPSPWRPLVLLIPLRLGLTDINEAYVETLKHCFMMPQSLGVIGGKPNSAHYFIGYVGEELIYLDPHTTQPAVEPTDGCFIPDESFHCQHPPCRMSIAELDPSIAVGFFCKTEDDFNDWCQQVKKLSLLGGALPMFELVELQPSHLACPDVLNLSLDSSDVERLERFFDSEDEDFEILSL
SKKanGAS inh: SKKanGAS growth inhibition. S. pyogenes SKKanGAS, kanamycin growth, BacTiter-Glo, 6 h. inhibition, % at 7.5 µM. 1.3% of 300,000 active;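 active = mean replicate score, as percent of positive control median, at least 50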;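 note: strain carries kanamycin resistance gene driven by streptokinase promoter and grows in 40 µg/ml kanamycin; loss of luminescence reflects streptokinase promoter inhibition or plain growth inhibition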
tim10-1 conf: confirmation of tim10-1 mutant yeast growth inhibitors; shares compounds with tim10-1 inh; 56% of 7,400 active; AID 463213; S. cerevisiae tim10-1 ts strain growth, BacTiter-Glo, 24 h; inhibition, % at 20 µM;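 active = inhibition of yeast growth at or above a set limit in either of two repeat tests at 20 µM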;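 note: tim10-1 mutant grown at permissive 25 °C to find synthetic lethal compounds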
TIM10 conf: confirmation of TIM10 yeast growth inhibitors; shares compounds with TIM10 inh; S. cerevisiae tim10 strain growth, BacTiter-Glo luminescence, 24 h; inhibition, % at 10 µM; 63% of 4,600 active; AID 463215;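 active = inhibition of yeast growth at or above a set limit in either of two replicates at 10 µM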; note: this counterscreen used the strain with wild-type TIM10
Large screens that a line does not name were inactive (follow-up assays come after a bar, where shown).

Cc1onc(-c2ccccc2Cl)c1C(=O)O/N=C(\N)c1ccccc1	TIM10 inh 54.6, tim10-1 inh 49.0 | tim10-1 conf 63.1 | TIM10 conf 44.9
COC(=O)/C(=C\c1ccc(O)cc1)c1nc2ccccc2[nH]1	none
CCOC(=O)N1CCN(C(=O)c2sc3nc(-c4ccc(F)cc4)cn3c2C)CC1	TIM10 inh 43.1, tim10-1 inh 56.3 | tim10-1 conf 38.2 | TIM10 conf 39.8
COC(=O)C1CCN(C(=O)c2sc3nc(-c4ccccc4)cn3c2C)CC1	TIM10 inh 43.5, tim10-1 inh 48.2 (no result: PfHsp90 yeast 2) | tim10-1 conf 38.3 | TIM10 conf inactive
COc1ccccc1N1CCN(C(=O)c2sc3nc(-c4ccc(F)cc4)cn3c2C)CC1	tim10-1 inh 66.3 | tim10-1 conf 57.8 | TIM10 conf 50.6
CCN(CC)CCNC(=O)c1ccc(Cl)c(S(=O)(=O)Nc2ccccc2OC)c1	none
Cc1ccc(NC(=O)CN2C(=O)NC(C)(CC(C)C)C2=O)cc1F (stereo not given)	none (no result: SKKanGAS inh)
CN(C)CC(C(=O)c1ccccc1)c1ccccc1 (stereo not given)	TIM10 inh 50.9, tim10-1 inh 49.6 | tim10-1 conf 57.0 | TIM10 conf 59.8
Cc1cc(NC(=O)Cn2c(=O)c3c(ncn3CCC(C)C)n(Cc3ccccc3)c2=O)no1	none
Cc1ccc2ccc3cccnc3c2n1	none (no result: TIM10 inh, tim10-1 inh, tim23-1 inh)
C=CCN(c1nc(C)cc(OC)n1)S(=O)(=O)c1ccccc1	none
Cn1cccc1/C=C1\CC(C(C)(C)C)C/C(=C\c2cccn2C)C1=O (stereo not given)	TIM10 inh 40.7, tim10-1 inh 45.4 (no result: PfHsp90 yeast 2) | tim10-1 conf 42.8 | TIM10 conf 41.6
O=C(Nc1cccc(S(=O)(=O)N2CCCC2)c1)c1ccc2ccccc2n1	TIM10 inh 43.0, tim10-1 inh 46.5 | tim10-1 conf 36.5 | TIM10 conf 38.5
CCC1CCCCN1S(=O)(=O)c1ccc(C(=O)N(CCCN(C)C)c2nc3cc4c(cc3s2)OCO4)cc1 (stereo not given)	TIM10 inh 49.6, tim10-1 inh 46.4 | tim10-1 conf 34.0 | TIM10 conf 32.7
O=C(NCCc1c[nH]c2ccccc12)C(=O)c1c[nH]c2ccccc12	none
Cc1ccn2cc(C(=O)Nc3nnc(C)s3)nc2c1	none
O=[N+]([O-])c1ccc(C2=NN(CCO)C(=Nc3ccc(OC(F)(F)F)cc3)SC2)cc1	TIM10 inh 44.8, tim10-1 inh 44.7 | tim10-1 conf inactive | TIM10 conf 32.1
O=C(CCCNS(=O)(=O)c1cccs1)N1CCc2ccccc2C1	none
COc1ccc(-c2[nH]n(-c3ccc([N+](=O)[O-])cc3)c(=O)c2C=NCc2ccc(F)cc2)cc1	none
CN1CCN(CC(=O)Nc2c(C(=O)C3CC3)oc3ccccc23)CC1	none
Cc1onc(-c2ccccc2)c1C(=O)O/N=C(\N)c1ccc([N+](=O)[O-])o1	TIM10 inh 50.8, tim10-1 inh 50.4 | tim10-1 conf inactive | TIM10 conf 48.0
COc1ccc(-c2cn3c(C)c(C(=O)N4CCN(c5ccc(F)cc5)CC4)sc3n2)cc1	none
COC(=O)c1ccc(N2C(=O)C3C4C=CC(CC4)C3C2=O)cc1 (stereo not given)	none
COC(=O)CC1=NN(c2ccccc2)C(=O)/C1=C\c1ccc(OC)cc1	none
CC(C)COc1ccc(C(=O)NC(Cc2c[nH]c3ccccc23)C(=O)NN)cc1 (stereo not given)	none
Cc1ccc(Nc2nc(-c3ccccc3)c(CC(=O)O)s2)cc1	none
CC(=O)c1ccc(N2CCN(CC(=O)NC(=O)NCc3ccccc3)CC2)cc1	none (no result: SKKanGAS inh)
CCOC(=O)C1=C(C)N(c2ccccc2)C(=O)/C1=C\c1ccc(O)c(OC)c1	none
O=c1c2ccc([N+](=O)[O-])cc2ncn1CCOc1cccc(Br)c1	none
CC[C@@H](C)[C@H](NC(=O)OCc1ccccc1)c1nnc([C@@H](NC(=O)OCc2ccccc2)[C@@H](C)CC)o1	none
O=C(Nc1cccc(S(=O)(=O)N2CCCCC2)c1)Nc1ccc(Cl)cc1Cl	TIM10 inh 45.6, tim10-1 inh 44.3 | tim10-1 conf inactive | TIM10 conf 39.0
c1ccc(-c2c(-c3ccccc3)n(Cc3ccco3)c3ncnc(NCCCn4ccnc4)c23)cc1	TIM10 inh 45.3, tim10-1 inh 40.4, PfHsp90 yeast 2 104.3 | tim10-1 conf 37.6 | TIM10 conf inactive
CCOC(=O)/C=C/C(=O)OCC(=O)Nc1cccc(Br)c1	TIM10 inh 50.9, tim10-1 inh 47.4 | tim10-1 conf 32.9 | TIM10 conf 29.0
COc1ccccc1/C=N/NC(=O)c1c(-c2ccccc2)noc1C	none
CCOC(=O)C1CCN(S(=O)(=O)c2cccc(-c3cn4cccc(C)c4n3)c2)CC1	TIM10 inh 49.9, tim10-1 inh 54.9 (no result: SKKanGAS inh) | tim10-1 conf inactive | TIM10 conf inactive
CCOC(=O)C1CCN(C(=O)c2cc3cc4cc(OC)ccc4nc3o2)CC1	TIM10 inh 52.6, tim10-1 inh 47.6 | tim10-1 conf 51.0 | TIM10 conf inactive
CCCc1cc(C(N)=O)c(NC(=O)c2cc(C)on2)s1	TIM10 inh 58.3, tim10-1 inh 64.2 | tim10-1 conf 53.8 | TIM10 conf 53.6
CCc1ccc(NC(=O)c2noc(C(C)C)c2[N+](=O)[O-])cc1	TIM10 inh 46.4, tim10-1 inh 52.0 | tim10-1 conf 44.1 | TIM10 conf 32.7
CC1CN(S(=O)(=O)c2ccc(C(=O)N(CCCN(C)C)c3nc4cc5c(cc4s3)OCCO5)cc2)CC(C)O1 (stereo not given)	TIM10 inh 44.0, tim10-1 inh 54.0 | tim10-1 conf 51.8 | TIM10 conf 45.2
O=C(Nc1cccc(S(=O)(=O)N2CCCCC2)c1)c1ccc2ccccc2n1	TIM10 inh 40.6, tim10-1 inh 44.3 | tim10-1 conf inactive | TIM10 conf inactive
CN1CCc2c(C#N)c(N3CCCCC3)nc(NCc3ccccc3)c2C1	TIM10 inh 43.0, tim10-1 inh 48.3 (no result: PfHsp90 yeast 2) | tim10-1 conf 31.9 | TIM10 conf inactive
O=C(NCCc1ccc(F)cc1)NC12CC3CC(CC(C3)C1)C2	none
CCC(C)N(CC(=O)Nc1cccc(C)c1C)C(=O)CCl (stereo not given)	TIM10 inh 53.6, tim10-1 inh 52.7 | tim10-1 conf 47.2 | TIM10 conf 46.5
